Measured values taken from article PMC4336329 (PLoS ONE, 2015).
The whole screen tested about 310,000 compounds, of which about 14,000 (4.5%) showed an effect of 50% or more. Effects have a minus sign here. The full list was thinned out, with strong results kept by preference.

Target: human ether-à-go-go-related gene (hERG) potassium channel (human, UniProt Q12809)
Assay: primary screen, population patch clamp on CHO cells stably expressing hERG; higher = less effect of the substance
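Note: peak tail current of the secondary pulse compared with the same well before compound.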

human ether-à-go-go-related gene (hERG) potassium channel, sequence (Q12809 whole entry, looked up): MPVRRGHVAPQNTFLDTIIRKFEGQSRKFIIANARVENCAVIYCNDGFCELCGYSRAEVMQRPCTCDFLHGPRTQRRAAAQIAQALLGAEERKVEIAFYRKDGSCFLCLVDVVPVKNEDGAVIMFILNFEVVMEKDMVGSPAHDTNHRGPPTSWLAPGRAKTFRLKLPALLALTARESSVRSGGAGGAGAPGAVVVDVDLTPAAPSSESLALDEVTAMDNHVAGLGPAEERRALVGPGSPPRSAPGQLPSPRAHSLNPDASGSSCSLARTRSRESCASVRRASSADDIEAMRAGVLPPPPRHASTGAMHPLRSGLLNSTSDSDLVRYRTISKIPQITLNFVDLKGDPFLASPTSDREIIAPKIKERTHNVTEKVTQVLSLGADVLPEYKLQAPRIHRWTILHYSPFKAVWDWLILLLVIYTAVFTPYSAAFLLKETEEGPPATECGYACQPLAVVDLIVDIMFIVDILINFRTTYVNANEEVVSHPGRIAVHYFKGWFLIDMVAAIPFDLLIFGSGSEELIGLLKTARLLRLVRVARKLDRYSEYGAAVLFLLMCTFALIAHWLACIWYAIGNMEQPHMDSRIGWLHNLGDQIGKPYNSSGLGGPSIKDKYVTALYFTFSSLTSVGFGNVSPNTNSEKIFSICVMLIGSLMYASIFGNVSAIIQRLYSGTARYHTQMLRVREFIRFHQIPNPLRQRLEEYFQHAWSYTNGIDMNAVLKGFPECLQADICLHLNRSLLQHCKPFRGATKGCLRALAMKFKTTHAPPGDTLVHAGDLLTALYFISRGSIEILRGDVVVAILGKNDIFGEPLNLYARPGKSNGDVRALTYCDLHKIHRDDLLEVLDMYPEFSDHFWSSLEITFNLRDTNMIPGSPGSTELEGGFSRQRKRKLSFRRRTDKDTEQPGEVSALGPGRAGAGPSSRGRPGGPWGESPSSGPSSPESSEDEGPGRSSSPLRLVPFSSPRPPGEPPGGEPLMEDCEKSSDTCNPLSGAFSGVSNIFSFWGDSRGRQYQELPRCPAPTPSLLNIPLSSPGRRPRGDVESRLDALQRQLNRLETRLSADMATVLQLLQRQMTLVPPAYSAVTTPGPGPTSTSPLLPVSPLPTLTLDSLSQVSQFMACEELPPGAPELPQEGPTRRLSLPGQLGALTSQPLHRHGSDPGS

| SMILES | hERG current change (%, negative = inhibition) at 10uM [%] |
| --- | --- |
| Cn1cc(CN2CCC(Oc3ccc(C(=O)N4CCCCC4)cc3)CC2)cn1 | 8.81 |
| O=C(NCc1ccccn1)c1c(Cl)cccc1Cl | 2.78 |
| O=S(=O)(c1ccccc1)N1CCC(n2cnc3ccccc32)CC1 | -64 |
| COc1ccccc1NC(=S)N(Cc1ccc(C)cc1)Cc1ccccn1 | -39.1 |
| C=CCn1c(SCC(=O)NC2CC2)nnc1-c1cccc(OC)c1 | 2.24 |
| CCN1CCN(CCCNC(=O)c2ccc3c(Cl)c4c(nc3c2)CCCC4)CC1 | -46.8 |
| O=C(c1ccccc1)N1CCN(c2ccc(NCc3ccc4c(c3)OCO4)cc2)CC1 | -12.2 |
| COC(=O)[C@@]1(Cc2ccc(F)cc2)[C@H]2c3cc(C(=O)N4CCCC4)n(CCc4ccc(O)c(O)c4)c3C[C@H]2CN1C(=O)c1ccccc1 | -15.5 |
| Cc1ccc2nc(Cl)c(C3CC(c4ccco4)=NN3S(C)(=O)=O)cc2c1 (stereo not drawn) | -62.6 |
| Cc1ccccc1Cn1nc(C)c(NC(=O)c2nc3n(n2)C(C(F)F)CC(C)N3)c1C (stereo not drawn) | 0.0862 |
| N/C(=N\OC(=O)c1ccc2ccccc2c1)c1cccc([N+](=O)[O-])c1 | 5.05 |
| CCN(CC(=O)Nc1ccccc1OC)C(=O)c1ccccc1Sc1ccccc1C#N | 8.48 |
| CCN(c1ccc(OC)cc1)S(=O)(=O)c1ccc2c(c1)CC(C)N2C(=O)C1CC1 (stereo not drawn) | 19.5 |
| COc1ccc(CNC(=O)CC23CC4CC(CC(C4)C2)C3)cc1 | 20.4 |
| CCCCCC(=O)N/N=C/c1ccc([N+](=O)[O-])o1 | -26.2 |
| O=C(CCc1ccccc1)Nc1ccnn1C1CCN(Cc2ncc[nH]2)CC1 | 19 |
| CCOc1ccc(/C=C2\SC(=S)N(N3C(=O)C4CC4C3=O)C2=O)cc1 (stereo not drawn) | 15.4 |
| Cc1ccc2c(c1)c1nnc(SCC(=O)N3CCCc4ccccc43)nc1n2CC(=O)O | 20.2 |
| O=C1OCCC1Sc1nc2ccccc2n1Cc1ccccc1 (stereo not drawn) | -46.3 |
| O=S(=O)(c1ccc(Cl)cc1)N1CCN(c2ccccn2)CC1 | -4.62 |
| COc1cccc(CN2CCc3ccc(NC(=O)CCc4ccc(C)cc4)cc3C2)c1O | -52.2 |
| COc1ccc(CCNC(=O)CCC(=O)N2CCN(S(=O)(=O)c3ccccc3)CC2)cc1OC | 4.4 |

| SMILES | hERG current change (%, negative = inhibition) at 10uM [%] |
| --- | --- |
| Fc1ccc(N2CCN(Cc3cn[nH]c3-c3ccccc3)CC2)cc1 | -59.2 |
| COc1cccc(-c2nnc(SCC(=O)Nc3ccc4c(c3)OCCO4)n2Cc2ccco2)c1 | -15.1 |
| COc1cccc(C(=O)N/N=C(/c2ccccc2)c2ccccn2)c1 | 6.88 |
| CC(C)NC(=O)c1ccccc1NC(=O)Cc1ccc([N+](=O)[O-])cc1 | -33.8 |
| CC(=O)c1c(N2CCN(c3cccc(Cl)c3)CC2)nc(=S)n(-c2ccccc2)c1C | -68.8 |
| CCOC(=O)NNC(=S)Nc1c(C)n(C)n(-c2ccccc2)c1=O | 4.89 |
| COC(CNC(=O)c1cn(C)c2ccc(S(=O)(=O)N(C)C3CCCCC3)cc2c1=O)OC | -21.5 |
| O=C(NCCC(=O)N1CCC2(CC1)NCCc1[nH]cnc12)c1cccc(Br)c1 | 1.5 |
| CN(CC1CCCN(CCc2ccc(Cl)cc2)C1)C(=O)c1ccc2nc[nH]c2c1 (stereo not drawn) | -34.1 |
| CCOc1ccc(Nc2nc(NCCN3CCOCC3)nc(OC)n2)cc1 | -63.8 |
| O=C(COc1ccccc1)N1CCN(C(=O)c2cccc(F)c2)CC1 | -7.92 |
| CCCCC(=O)Nc1ccc(NC(=S)NC(=O)CC)cc1OC | -0.84 |
| Cc1nnc(NC2=NCCC2)o1 | 3.71 |
| O=C(NCCc1ccccc1)C(=O)NCC1CCCN1S(=O)(=O)c1cccs1 (stereo not drawn) | -22.7 |
| O=C(Nc1ccc2nn(-c3ccccc3)nc2c1)c1ccc(Br)o1 | 7.88 |
| CCN(CC)CCCN=C(C)C1=C(O)c2ccccc2C1=O | -41.2 |
| O=C(CSc1ccc2c(c1)OCCO2)NCCc1ccc(Cl)cc1Cl | -8.94 |
| CC(C)(C)C(=O)CSc1nnc(-c2cccs2)n1CC1CCCO1 (stereo not drawn) | -12.4 |
| Clc1ccc(Cn2c(-c3cccnc3Cl)nc3ccccc32)cc1 | -70.7 |
| Cc1ccc(NCc2nnc(SCc3ccc(C#N)cc3)n2Cc2ccco2)c(C)c1 | -70.8 |
| COc1ccccc1NS(=O)(=O)c1cccc(N=C2N=C(N)c3ccccc32)c1 | 11.7 |
| O=C1CCc2cc(S(=O)(=O)N3CCC(C(=O)NC4CCCC4)CC3)ccc2N1 | -4.68 |

| SMILES | hERG current change (%, negative = inhibition) at 10uM [%] |
| --- | --- |
| Cc1cc(NC(=O)C23CC4CC(C2)CC(n2cnc([N+](=O)[O-])n2)(C4)C3)no1 | -32.4 |
| CC(CN1CCCC1)OC(=O)c1ccc(F)cc1.Cl (stereo not drawn) | -10.1 |
| CCN(CC)CCSc1nc2ccccc2c(=S)n1-c1ccccc1.Cl | -51.9 |
| CCc1ccc2oc(=O)cc(CN3CCN(Cc4ccccc4)CC3)c2c1 | -46.3 |
| O=C(NC(Cc1c[nH]c2ccccc12)C(=O)O)/C(=C\c1ccc2c(c1)OCO2)NC(=O)c1ccccc1 (stereo not drawn) | -7.13 |
| O=C(OCC(=O)N1CCC(c2ccccc2)=N1)c1ccc([N+](=O)[O-])s1 | -34.7 |
| Cc1[nH]c2ccccc2c1C(=O)C(=O)N1CC=C(c2ccccc2)CC1 | -11.3 |
| CCCCc1nnc(NC(=O)CSc2nc(O)c(-c3ccccc3)c(=O)[nH]2)s1 | 1.48 |
| O=C(c1cc(-c2ccc(Cl)cc2)n(-c2ccc(Cl)cc2)n1)N1CCOCC1 | -80.8 |
| COC(=O)c1cc(NC(=O)CN(c2ccc3c(c2)OCO3)S(C)(=O)=O)ccc1Cl | -8.58 |
| CN(Cc1ccc(OC(F)F)cc1)C(=O)c1ccc2nccnc2c1 | -67.8 |
| Cc1ccc(-c2csc3ncnc(N4CCN(C(=O)c5ccccc5)CC4)c23)cc1 | -30.5 |
| O=C(Oc1cccc([N+](=O)[O-])c1)N1CCCCC1 | -0.619 |
| C=CCn1c(SCCCc2ccccc2)nc2c1c(=O)[nH]c(=O)n2C | -26.1 |
| CCN1CCN(Cc2ccc(OC(F)(F)F)cc2)CC1 | -26.6 |
| CCOC(=O)c1ccc(NC(=O)COc2ccccc2OC)cc1 | 2.1 |
| Cc1cccc(/C=N/n2c(C)nnc2C)c1 | -0.651 |
| CCOC(=O)C1CCCN(C(=O)CN(c2ccc(OC)cc2)S(=O)(=O)c2c(C)noc2C)C1 (stereo not drawn) | -4.08 |
| Cc1ccccc1-n1ncc2c1CC(C)(C)CC2NC(=O)c1ccncc1 (stereo not drawn) | -47.4 |
| Cc1cc(C)nc(Nc2ccc(N3CCOCC3)cc2)n1 | -5.99 |
| CN1CCN(c2ccc(NC(=O)c3cc([N+](=O)[O-])ccc3N3CCOCC3)cc2)CC1 | -2.4 |
| CC(=O)Nc1ccc(NC(=O)CSc2ncnc3sc(C)c(C)c23)cc1 | 8.58 |

| SMILES | hERG current change (%, negative = inhibition) at 10uM [%] |
| --- | --- |
| CC(O/N=C/c1ccc(OC(F)F)cc1)C(=O)Nc1cccc(S(=O)(=O)N2CCOCC2)c1 (stereo not drawn) | -60.5 |
| Cc1cccc(NC(=O)CCN2CCC(C(N)=O)CC2)c1 | 9.57 |
| COC(=O)c1ccc(C2c3c(oc4ccc(Cl)cc4c3=O)C(=O)N2CCN2CCOCC2)cc1 (stereo not drawn) | -35.2 |
| COc1cccc(-c2cc(C(=O)NN3CCOCC3)c3ccccc3n2)c1 | -24.3 |
| NCCCC[C@H]1CN=C(N)N1CCCCC1CCCCC1 | -3.84 |
| CCCCNC(=O)c1cc2c(=O)n3cccc(C)c3nc2n(CCN2CCOCC2)c1=N | -86 |
| CC(C)(C)C1CCC(=NNC(=O)c2cc3c(s2)CCCC3)CC1 (stereo not drawn) | 20.1 |
| CCCCN(CCCC)CCCNC(=O)CN1C(=O)COc2ccc(S(=O)(=O)N3CCC(C)CC3)cc21 | -74.8 |
| COc1ccc(NC(=O)CCCn2c(=O)c3sccc3n(Cc3ccc(C)cc3)c2=O)cc1 | -5.72 |
| Br.COc1cc2c(cc1OC)-c1c(OC)c(OC)cc3c1[C@H](C2)[NH+](C)CC3 | -16.7 |
| Cc1ccc(S(=O)(=O)NCCC(=O)NNC(=O)COc2ccccc2Cl)cc1C | -1.77 |
| CC(Sc1nc(O)c(-c2ccccc2)c(=O)[nH]1)C(=O)Nc1ccc(Cl)cc1 (stereo not drawn) | 26.9 |
| O=C(Nc1ccccc1C(=O)NCCCN1CCOCC1)c1ccccc1 | 6.8 |
| Cc1ccc(-c2nnc3n2N=C(c2ccc(Br)cc2)CS3)cc1 | -1.26 |
| Cc1nc(C)c(N)c(=O)[nH]1.Cl | 16.3 |
| COc1cc(C2(O)CCCCC2C)cc(OC)c1OC (stereo not drawn) | 15.9 |
| O=C(CSc1nnc(-c2ccco2)n1Cc1ccccc1)NCc1ccccc1 | -51.8 |
| CCc1ccc2c(c1)C(c1cccs1)=NNC(c1cccnc1)=N2 | -48.6 |
| COc1ccc(OCC(=O)Nc2cc(NC(=O)c3ccco3)ccc2OC)cc1 | 5.23 |
| Cc1c(Br)c(=O)oc2c(Br)c(O)ccc12 | 19.9 |
| COc1cccc(OCc2ccc(Cl)cc2)c1C#N | 19.6 |
